The text below walks through data of PubChem BioAssay (NCATS).

Results filed as inconclusive are left out. Values without a mark were called inactive. Activity calls are given as the source filed them. Calls follow the shape of the dose curve; as a rule, active = well fitted curve in the direction sought with a large enough effect; inconclusive = small, poorly fitted or top-dose-only effect, or another doubt; inactive = no such curve, though single readings can be large; an effect the other way counts as inactive or inconclusive.

The nature of the first assay: NS1 protein of Zika virus - qHTS assay to identify small molecule inhibitors in human HEK 293 cells (AID 1347053).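 Also: plate controls were infected untreated cells for no effect and uninfected cells for full effect; nearly all actives have a fitted effect of over 55% in size.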 The following applies: HEK293 ZIKV MR766 infection, NS1 TR-FRET, 24 h; series mostly up to 46.1 µM; activity change, negative = inhibition: at the top concentration. The gist of the method: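 Read-out is a two-antibody TR-FRET for ZIKV NS1, normalized between uninfected cells and infected cells. Compound added 1 h before MR766 infection at MOI 0.5; human HEK 293 cells incubated 24 h, 37 C.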
On the technique in general: In qHTS, concentration-response curves come from the screen itself.
On to `CC(C)=CCNc1ncnc2c1ncn2[C@@H]1O[C@H](CO)[C@@H](O)[C@H]1O`, for which the “activity change, negative = inhibition” value was 10.1%.

With `CC1CCCCN1CCCOC(=O)c1ccc(OC2CCCCC2)cc1` (stereo not given), the “activity change, negative = inhibition” value is 21.3%.

`Nc1nc2ccccc2n1Cc1ccc(F)cc1`: the “activity change, negative = inhibition” value was -0.997%.

Consider `CCOC(=O)C(=O)c1csc(NC=O)n1`, for which the “activity change, negative = inhibition” value is -13.6%.

For `CCCC(=O)OCOC(=O)C1=C(C)NC(C)=C(C(=O)OC)C1c1cccc(Cl)c1Cl` (stereo not given), the “activity change, negative = inhibition” value was -10.7%.

Turning to `CCOC(=O)N1CCC(Nc2ccc(Cl)cc2N)CC1`, the “activity change, negative = inhibition” value was 2.29%.

Take `CN(C)CCOC1=Cc2ccccc2Sc2ccc(Cl)cc21`: the “activity change, negative = inhibition” value is 7.11%.

For the molecule `CCCCCOc1ccccc1/C(=C\SC)n1ccnc1`, the “activity change, negative = inhibition” value was -22%.

Take `Fc1ccc(C(c2ccc(F)cc2)N2CCNCC2)cc1`: the “activity change, negative = inhibition” value is 3.91%.

For the molecule `O=C(O)Cn1c(=O)n(Cc2ccc(Br)cc2F)c(=O)c2ccc(Cl)cc21`, the “activity change, negative = inhibition” value is -1.71%.

Regarding `CC(C)(C)c1nnc(NS(=O)(=O)c2ccccc2)s1`, the “activity change, negative = inhibition” value is 11.7%.

Consider `Cc1onc(-c2ccccc2)c1C(=O)Cl`, for which the “activity change, negative = inhibition” value was -4.25%.

As to `Nc1nc(=O)n([C@@H]2O[C@H](CO)[C@@H](O)[C@@H]2F)cc1I`, the “activity change, negative = inhibition” value is 5.3%.

Consider `O=C(CCCl)NCc1ccccc1`, for which the “activity change, negative = inhibition” value is 3.42%.

As for `Cc1ccc(C(C)OC(=O)C2(C)CCC(C(=O)O)C2(C)C)cc1` (stereo not given), the “activity change, negative = inhibition” value was -0.153%.

For the molecule `C[C@H]1C[C@H](O)c2ccsc2S1(=O)=O`, the “activity change, negative = inhibition” value was -14.6%.

On to `CCN1CCN(c2cc(-c3ccc(F)cc3)c3c(n2)CCCCCC3)CC1`, for which the “activity change, negative = inhibition” value is 1.03% [at 20.1 µM].

As to `Nc1cccc2c(N)cccc12`, the “activity change, negative = inhibition” value was 10.5% [at 92.8 µM].

As to `CCCCCCCCCCCCCCCCCCN(C)C`, the “activity change, negative = inhibition” value was -14.8%.

Regarding `O=C(Nc1ccc(S(=O)(=O)N2CCOCC2)cc1)c1cc(Cl)ccc1NS(=O)(=O)c1ccc(Cl)s1`, the “activity change, negative = inhibition” value was -9.18%.

As for `CC(COc1ccccc1)NN` (stereo not given), the “activity change, negative = inhibition” value is -3.66%.

`CC(C)(C)c1ccc(O)c(O)c1`: the “activity change, negative = inhibition” value is 7.1% [at 92.8 µM].

Consider `Oc1cccc2[nH]ccc12`, for which the “activity change, negative = inhibition” value is -15%.

Consider `CCOc1ccccc1OCC1CNCCO1` (stereo not given), for which the “activity change, negative = inhibition” value is 4.11%.

On to `C1N2CN3CN1CN(C2)C3`, for which the “activity change, negative = inhibition” value is 12.8%.

Take `CCOC(=O)C(O)c1ccccc1` (stereo not given): the “activity change, negative = inhibition” value is 0.772%.

Consider `O=C1Nc2cc(Cl)ccc2Oc2ccccc21`, for which the “activity change, negative = inhibition” value is 4.9%.

Take `CCOC(=O)O[C@]1(C(=O)OCCl)CC[C@H]2[C@@H]3CCC4=CC(=O)C=C[C@]4(C)[C@H]3[C@@H](O)C[C@@]21C`: the “activity change, negative = inhibition” value is -15.2%.

As to `Oc1ccc(CCNCCCCCCNCCc2ccccc2)cc1O`, the “activity change, negative = inhibition” value was 4.58%.

Take `NC(=O)COCCN1CCN(C(c2ccccc2)c2ccc(Cl)cc2)CC1` (stereo not given): the “activity change, negative = inhibition” value was -13.3%.

For the molecule `CCOC(=O)Oc1ccc(CCNC(=O)[C@H](CCSC)NC(C)=O)cc1OC(=O)OCC`, the “activity change, negative = inhibition” value was -3.54%.

For `CN1N=C(C(N)=O)CCC1=O`, the “activity change, negative = inhibition” value is -2.2%.

Regarding `CCCC(=O)c1cc(O)c(O)cc1O`, the “activity change, negative = inhibition” value is 12.7% [at 92.8 µM].

In the case of `CCCc1c2oc(C(=O)O)cc(=O)c2cc2c(=O)cc(C(=O)O)n(CC)c12`, the “activity change, negative = inhibition” value is -5.88%.

Regarding `O=C(O)[C@H](O)[C@@H](O)[C@H](O[C@@H]1O[C@H](CO)[C@H](O)[C@H](O)[C@H]1O)[C@H](O)CO`, the “activity change, negative = inhibition” value is 6.63%.

`CC1(C)OC(=O)Nc2ccc(Br)cc21`: the “activity change, negative = inhibition” value is -1.17%.

Consider `CC(C)(C)C(=O)OCOC(=O)C1N2C(=O)CC2S(=O)(=O)C1(C)C` (stereo not given), for which the “activity change, negative = inhibition” value is 7%.

In the case of `O=C(NN1CCCC1)NS(=O)(=O)c1ccc(Cl)cc1`, the “activity change, negative = inhibition” value was -0.415%.

Turning to `Nc1ncnc2nc[nH]c12`, the “activity change, negative = inhibition” value is -0.335%.

For `Cc1ccc(C(=O)C(=O)O)cc1C`, the “activity change, negative = inhibition” value is 6.89%.

A short description of the next assay: qHTS of pediatric cancer cell lines to identify multiple opportunities for drug repurposing: Primary screen for TC32 cells (AID 1347089). Also: nearly all actives have a fitted effect of over 60% in size. Also: potency is read from the fitted curve at half-maximal effect. As to activity change, negative = cytotoxic: % is scaled to controls: 0 for no effect and ±100 for the full control effect. The following applies: TC32 Ewing sarcoma viability, CellTiter-Glo luminescence, 48 h; series mostly up to 45.8 µM; activity change, negative = cytotoxic: at the top concentration. The gist of the method:
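qHTS, TC32, 48 h drug treatment, CellTiter-Glo luminescence as a proxy for metabolically active cells; primary top concentration 46 µM (MIPE 11-pt, NPC 8-pt); confirmatory 11-pt.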
With `CC(C)=CCNc1ncnc2c1ncn2[C@@H]1O[C@H](CO)[C@@H](O)[C@H]1O`, the Potency was 5.92 µM (active).

As to `CCN1CCN(c2cc(-c3ccc(F)cc3)c3c(n2)CCCCCC3)CC1`, the “activity change, negative = cytotoxic” value was 3.91% [at 16 µM].

On to `O=C(Nc1ccc(S(=O)(=O)N2CCOCC2)cc1)c1cc(Cl)ccc1NS(=O)(=O)c1ccc(Cl)s1`, for which the “activity change, negative = cytotoxic” value is 10.1%.

Turning to `CCCC(=O)c1cc(O)c(O)cc1O`, the “activity change, negative = cytotoxic” value was -0.295% [at 92.2 µM].

A short description of a further assay: qHTS of pediatric cancer cell lines to identify multiple opportunities for drug repurposing: Primary screen for DAOY cells (AID 1347090). Also: nearly all actives have a fitted effect of over 55% in size. Also: potency is read from the fitted curve at half-maximal effect.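 As to activity change, negative = cytotoxic: plate controls were DMSO for no effect and bortezomib for full effect.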 The following applies: DAOY medulloblastoma viability, CellTiter-Glo luminescence, 48 h; series mostly up to 46 µM; activity change, negative = cytotoxic: at the top concentration. The gist of the method:
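Cell viability, CellTiter-Glo luminescence; 500-1,000 cells/well, 8- or 11-point titration, 48 h compound exposure at 37 degrees C, 5% CO2. Controls: DMSO neutral, bortezomib 2.3 µM final as positive.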
As to `CC1CCCCN1CCCOC(=O)c1ccc(OC2CCCCC2)cc1` (stereo not given), the “activity change, negative = cytotoxic” value is -8.62%.

On to `Nc1nc2ccccc2n1Cc1ccc(F)cc1`, for which the “activity change, negative = cytotoxic” value was -8.19%.

As to `CCOC(=O)C(=O)c1csc(NC=O)n1`, the “activity change, negative = cytotoxic” value was 3.68%.

`CCCC(=O)OCOC(=O)C1=C(C)NC(C)=C(C(=O)OC)C1c1cccc(Cl)c1Cl` (stereo not given): the “activity change, negative = cytotoxic” value was 2.37%.

For `CCOC(=O)N1CCC(Nc2ccc(Cl)cc2N)CC1`, the “activity change, negative = cytotoxic” value was -26.2%.

In the case of `CN(C)CCOC1=Cc2ccccc2Sc2ccc(Cl)cc21`, the “activity change, negative = cytotoxic” value was -3.73%.

Turning to `CCCCCOc1ccccc1/C(=C\SC)n1ccnc1`, the “activity change, negative = cytotoxic” value is -27.4%.

Consider `Fc1ccc(C(c2ccc(F)cc2)N2CCNCC2)cc1`, for which the “activity change, negative = cytotoxic” value is 9.67%.

Turning to `O=C(O)Cn1c(=O)n(Cc2ccc(Br)cc2F)c(=O)c2ccc(Cl)cc21`, the “activity change, negative = cytotoxic” value was 2.2%.

With `CC(C)(C)c1nnc(NS(=O)(=O)c2ccccc2)s1`, the “activity change, negative = cytotoxic” value is 1.3%.

For the molecule `Cc1onc(-c2ccccc2)c1C(=O)Cl`, the “activity change, negative = cytotoxic” value is 11.4%.

In the case of `Nc1nc(=O)n([C@@H]2O[C@H](CO)[C@@H](O)[C@@H]2F)cc1I`, the “activity change, negative = cytotoxic” value is -7.18%.

`O=C(CCCl)NCc1ccccc1`: the “activity change, negative = cytotoxic” value is 3.01%.

As to `Cc1ccc(C(C)OC(=O)C2(C)CCC(C(=O)O)C2(C)C)cc1` (stereo not given), the “activity change, negative = cytotoxic” value is 1.01%.

Consider `C[C@H]1C[C@H](O)c2ccsc2S1(=O)=O`, for which the “activity change, negative = cytotoxic” value was 8.21%.

For the molecule `Nc1cccc2c(N)cccc12`, the “activity change, negative = cytotoxic” value was -23% [at 92.7 µM].

Consider `CCCCCCCCCCCCCCCCCCN(C)C`, for which the “activity change, negative = cytotoxic” value was -2.81%.

On to `CC(COc1ccccc1)NN` (stereo not given), for which the “activity change, negative = cytotoxic” value is 9.3%.

As for `CC(C)(C)c1ccc(O)c(O)c1`, the Potency was 24.3 µM (active).

Turning to `Oc1cccc2[nH]ccc12`, the “activity change, negative = cytotoxic” value was 0.507%.

In the case of `CCOc1ccccc1OCC1CNCCO1` (stereo not given), the “activity change, negative = cytotoxic” value was 8.93%.

In the case of `C1N2CN3CN1CN(C2)C3`, the “activity change, negative = cytotoxic” value was 3.01%.

As for `CCOC(=O)C(O)c1ccccc1` (stereo not given), the “activity change, negative = cytotoxic” value was 14.5%.

Consider `O=C1Nc2cc(Cl)ccc2Oc2ccccc21`, for which the “activity change, negative = cytotoxic” value was -15.9%.

For the molecule `CCOC(=O)O[C@]1(C(=O)OCCl)CC[C@H]2[C@@H]3CCC4=CC(=O)C=C[C@]4(C)[C@H]3[C@@H](O)C[C@@]21C`, the “activity change, negative = cytotoxic” value is -2.7%.

Take `Oc1ccc(CCNCCCCCCNCCc2ccccc2)cc1O`: the “activity change, negative = cytotoxic” value is -10.8%.

Take `NC(=O)COCCN1CCN(C(c2ccccc2)c2ccc(Cl)cc2)CC1` (stereo not given): the “activity change, negative = cytotoxic” value is -1.66%.

As to `CCOC(=O)Oc1ccc(CCNC(=O)[C@H](CCSC)NC(C)=O)cc1OC(=O)OCC`, the “activity change, negative = cytotoxic” value is -1.5%.

Regarding `CN1N=C(C(N)=O)CCC1=O`, the “activity change, negative = cytotoxic” value is -0.324%.

With `CCCc1c2oc(C(=O)O)cc(=O)c2cc2c(=O)cc(C(=O)O)n(CC)c12`, the “activity change, negative = cytotoxic” value is 8.85%.

Turning to `O=C(O)[C@H](O)[C@@H](O)[C@H](O[C@@H]1O[C@H](CO)[C@H](O)[C@H](O)[C@H]1O)[C@H](O)CO`, the “activity change, negative = cytotoxic” value was -1.12%.

Turning to `CC1(C)OC(=O)Nc2ccc(Br)cc21`, the “activity change, negative = cytotoxic” value was 5.65%.

Take `CC(C)(C)C(=O)OCOC(=O)C1N2C(=O)CC2S(=O)(=O)C1(C)C` (stereo not given): the “activity change, negative = cytotoxic” value was 11.5%.

Take `O=C(NN1CCCC1)NS(=O)(=O)c1ccc(Cl)cc1`: the “activity change, negative = cytotoxic” value was 7.86%.

For `Nc1ncnc2nc[nH]c12`, the “activity change, negative = cytotoxic” value was 18.1%.

For the molecule `Cc1ccc(C(=O)C(=O)O)cc1C`, the “activity change, negative = cytotoxic” value is 7.03%.
